Measurements as given in PubChem BioAssay AID493005 (National Center for Advancing Translational Sciences (NCATS), 2010).
The whole screen tested about 340,000 compounds, of which fewer than 10 were called active. Calls come from the whole dose curve; as a rule, active = well fitted inhibition curve with a large enough effect in the main read-out, with a control signal flat (not every such curve was filed as active); inconclusive = small, poorly fitted or top-dose-only effect, or effect the other way, or a change in a side signal; inactive = no such curve, though single readings can be large or run the other way. Only a sample is shown.

molecular target: Tumor susceptibility gene 101 protein (Homo sapiens) (UniProt Q99816); assay: qHTS Assay for Iinhibitors of HIV-1 Budding by Blocking the Interaction of PTAP/TSG101; conditions: Fluorescence polarization, FITC-PTAP peptide / Tsg101 binding; series mostly up to 115 µM; activity change, negative = inhibition: at the top concentration; note: % of control where 0% means no effect
Sequence (Q99816 whole entry, looked up): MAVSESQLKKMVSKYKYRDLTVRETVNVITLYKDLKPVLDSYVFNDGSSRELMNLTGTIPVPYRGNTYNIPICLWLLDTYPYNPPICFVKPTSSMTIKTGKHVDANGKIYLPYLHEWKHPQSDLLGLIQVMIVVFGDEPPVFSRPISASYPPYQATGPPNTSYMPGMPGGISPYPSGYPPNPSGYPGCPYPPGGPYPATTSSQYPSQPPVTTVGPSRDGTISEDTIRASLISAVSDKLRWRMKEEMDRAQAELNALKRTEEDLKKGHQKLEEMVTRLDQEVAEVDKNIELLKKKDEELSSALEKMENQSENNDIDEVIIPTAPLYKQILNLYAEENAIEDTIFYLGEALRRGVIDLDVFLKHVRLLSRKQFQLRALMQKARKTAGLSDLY
Source text: NIH Molecular Libraries Probe Production Network [MLPCN] NIH Chemical Genomics Center [NCGC] MLPCN Grant: 1 R03 MH087464-01A1 PI Name: Dr. Eric Freed, NCI NCGC Assay Overview: Stages of the HIV-1 replication cycle, specifically virus assembly and release, provide underexploited targets for the development of novel antiviral inhibitors. The late stages of HIV-1 replication are mediated by the Gag precursor protein, Pr55Gag. Expression of Pr55Gag is both necessary and sufficient for the production of virus-like particles from Gag-expressing cells. The Gag protein hijacks key host proteins involved in endocytic machinery of the host cell to promote endosomal processing and viral budding. The budding process requires a direct interaction between a […] (PTAP) motif in the p6 domain of Gag and the cellular endosomal sorting protein known as Tsg101. In this way, the Gag PTAP motif promotes the host cells to recruit viral particles to the plasma membrane where the new viral particles are released, effectively turning the host cells into viral factories. A fluorescence anisotropy assay has been developed to quantitatively measure the PTAP-Tsg101 interaction which can be used to screen for inhibitors of this interaction.
NCGC Assay Protocol Summary: Two uL of the Tsg101 binding domain in buffer (10 mM HEPES pH 7.5; 0.15 M NaCl, 0.01% Tween 20; 3 mM EDTA;0.1 mM TCEP) was dispensed into Greiner black MB 1536-well plates (final concentration 10 uM). Then, 23 nL of compounds or DMSO were delivered to each well using a pin tool. Finally, 2 uL of a FITC-labeled peptide containing the PTAP motif (1) in the same buffer was dispensed (50 nM final concentration) and the binding was allowed to proceed for 20 min. at r.t. Fluorescent polarization was determined using FITC excitation and polarized emission filters on a Perkin Elmer Viewlux. Keywords: Tsg101, PTAP, Gag, HIV, fluorescent polarization, MLSMR, MLPCN, NIH Roadmap, qHTS, NCGC

Activity change, negative = inhibition, inactive:
Cc1nc2ccc(N)nc2nc1C -0.53%
C/C(=N\NC(=O)OC(C)(C)C)c1ccc[nH]1 -1.18%
O=C(CCN1C(=O)[C@H]2CC=CC[C@H]2C1=O)NCc1nc(-c2ccccc2)no1 -6.22%
CCc1nnc(NC(=O)CSc2nnc(COc3ccc(C#N)cc3)n2-c2ccccc2)s1 -10.6%
CCN(CCn1cccn1)Cc1cn[nH]c1-c1ccc(OC)cc1F 0.565%
CC1CN(Cc2nc3c(c(=O)n(C)c(=O)n3C)n2Cc2cccc(Cl)c2)CC(C)O1 (stereo unspecified) -3.91%
O=C(c1ccc(C(F)(F)F)cc1)C1CCCN(C(=O)c2csnn2)C1 (stereo unspecified) -0.106%
CN1CCC(N(C)C(=O)c2ccc(Cl)c(S(=O)(=O)Nc3ccc(Cl)cc3)c2)CC1 -3.3%
O=C(C[C@H]1C/C=C\C[C@@H](NC(=O)OCC2c3ccccc3-c3ccccc32)C(=O)O[C@@H](c2ccccc2)CNC1=O)N[C@H](CO)Cc1ccccc1 -5.62%
COc1cc(/C=C/c2ccc(/C=C/c3cc(OC)c(OC)c(OC)c3)cc2)cc(OC)c1OC -1.32%
CCOC(=O)c1ccc2[nH]c3c(c2c1)CCCC3NC=O (stereo unspecified) -3.47%
CCN1CCN(C(=O)Cn2nc(C)n3c(cc4c(OC)cccc43)c2=O)CC1 -6.31%
O=C(NCc1nnc(SCC(=O)N2CCC(Cc3ccccc3)CC2)o1)c1ccco1 -0.997%
CCN(CC)S(=O)(=O)c1ccc2[nH]c(=O)cc(C(=O)N(C)C3CCS(=O)(=O)C3)c2c1 (stereo unspecified) -4.05%
O=C(C1CCCO1)N(c1ccc(F)cc1)C1C=CS(=O)(=O)C1 (stereo unspecified) 0.363%
O=C(NCc1ccccc1)c1cccc(NC(=O)C2CCCCC2)c1 -6.8%
c1ccc(-c2nccc(-c3ccc(-n4cnc5ccccc54)cc3)n2)nc1 -1.99%
CCC(C)Sc1nc(C)nc2c1c(=O)n(C)c(=O)n2C (stereo unspecified) 0.253%
CCN(CC)C(=O)CSc1nc2ccccc2n1CC(=O)N1CCN(c2ccccc2OC)CC1 0.875%
CCOc1ccccc1NC(=S)C(=C([O-])c1ccc2c(c1)OCCO2)[n+]1ccc(CC)cc1 3.72%
O=C(CSc1nnc(-c2cccs2)n1Cc1ccco1)c1ccc2c(c1)OCO2 -3.06%
COC(=O)c1ccc(NC(=O)CSc2nncc3ccc(OC)c(OC)c23)cc1 -2.76%
Cc1noc(C)c1C(=O)NCCc1ccc(S(N)(=O)=O)cc1 -0.805%
O=C(CN1CCN(c2ccc(O)cc2)CC1)Nc1ccc(-c2ccccc2)cc1 -0.657%
CCN(C(=O)COC(=O)c1c(C)nn(-c2ccccc2)c1Cl)c1c(N)n(Cc2ccccc2)c(=O)[nH]c1=O -1.46%
COc1cccc(-c2nn(-c3ccccc3)cc2/C=C(\C#N)C(=O)NCCCn2ccnc2)c1 -4.69%
